Compound activity (PubChem BioAssay)
SMN2 splice up: qHTS Assay for Enhancers of SMN2 Splice Variant Expression. HEK293 SMN2-luciferase splicing reporter, luminescence, 30-36 h. Potency, µM (titrated, usually from 46.1 µM), most hits filed as activators. 2.8% of 210,000 active. AID 1458, 2008; also: nearly all actives have a fitted effect of over 55% in size
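HEK293 cells carry an SMN2 […]–luciferase reporter in which exon 7 inclusion puts luciferase in frame. Cells were plated 10-12 h before compound addition, then incubated 30-36 h at 37C. ONE-Glo luminescence was read; sodium butyrate at 4.5 mM final served as control.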
NPC1 prom act: qHTS Assay for NPC1 Promoter Activators. 2.4% of 320,000 active. Huh7 NPC1 promoter luciferase reporter, 24 h. Potency, µM (series often up to 9.22 µM), most hits filed as activators. AID 485313, 2010; also: nearly all actives have a fitted effect of over 60% in size
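Luminescence read-out of NPC1 promoter-driven luciferase in stably transfected Huh7 cells; compounds delivered in DMSO and left 24 h at 37C, 5% CO2, qHTS titration format.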
Rab9 promoter act: qHTS Assay for Rab9 Promoter Activators; 2.8% of 320,000 active; Potency, µM (series often up to 9.22 µM), actives largely listed as activators; Huh7 Rab9 promoter-luciferase reporter, luminescence, 24 h; also: nearly all actives have a fitted effect of over 60% in size
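Cell-based reporter: Huh7 stable for Rab9 promoter-driven luciferase, plated in reduced-serum medium with 10% FBS at 1500 cells/well, compound-treated 24 h at 37 °C, luminescence read after 10 min reagent.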
FLuc modulator: qHTS profiling assay for firefly luciferase inhibitor/activator using purifed enzyme and Km concentrations of substrates (counterscreen for miR-21 project); Potency, µM (doses to about 57.5 µM), actives largely listed as inhibitors; 6.9% of 360,000 active; Luciferin 4-monooxygenase (Photinus pyralis), P08659; purified FLuc, Km substrates, luminescence inhibition; also: nearly all actives have a fitted effect of over 55% in size
Target sequence (P08659 whole entry, looked up): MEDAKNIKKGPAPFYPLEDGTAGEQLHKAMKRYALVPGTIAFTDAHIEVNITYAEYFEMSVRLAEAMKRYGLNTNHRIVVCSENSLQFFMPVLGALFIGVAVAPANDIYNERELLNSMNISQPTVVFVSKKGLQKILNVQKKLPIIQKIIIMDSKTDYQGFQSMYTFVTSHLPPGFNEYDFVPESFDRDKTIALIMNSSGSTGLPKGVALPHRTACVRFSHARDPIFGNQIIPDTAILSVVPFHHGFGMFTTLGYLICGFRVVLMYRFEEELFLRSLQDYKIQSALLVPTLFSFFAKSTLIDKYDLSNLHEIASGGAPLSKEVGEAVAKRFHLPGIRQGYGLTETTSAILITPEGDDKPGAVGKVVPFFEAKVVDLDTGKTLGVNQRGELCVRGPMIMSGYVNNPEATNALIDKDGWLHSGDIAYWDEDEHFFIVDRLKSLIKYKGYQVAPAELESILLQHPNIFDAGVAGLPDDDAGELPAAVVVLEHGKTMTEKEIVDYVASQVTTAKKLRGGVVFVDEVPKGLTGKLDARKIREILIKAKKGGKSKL
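Purified P. pyralis luciferase, 10 nM final, with Km-level 10 uM D-luciferin and 10 uM ATP in 50 mM Tris acetate pH 7.5, 10 mM Mg acetate, 0.01% Tween-20, 0.05% BSA; 6-point qHTS titration about 60 µM downward; luminescence read.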
ELG1 genotox: qHTS screen for small molecules that induce genotoxicity in human embryonic kidney (HEK293T) cells expressing luciferase-tagged ELG1 | HEK293T ELG1-luciferase reporter, luminescence, 16 h | Potency, µM (doses to about 46 µM), most hits filed as activators | 1.3% of 330,000 active | AID 504466, 2011; also: nearly all actives have a fitted effect of over 60% in size
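HEK293T cells expressing luciferase-tagged ELG1 were exposed to compound or DMSO vehicle for 16 hr at 37 °C and 5% CO2. Luciferase activity was then measured with ONE-Glo after 30 min at room temperature.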
Numbers stand for hits; [ ] = dose if it differs, or a comment. In the library only some 7.4% were active in any assay of this set; here they are far more common. Calls follow the shape of the dose curve; as a rule, active = well fitted curve in the direction sought with a large enough effect; inconclusive = small, poorly fitted or top-dose-only effect, or another doubt; inactive = no such curve, though single readings can be large; an effect the other way counts as inactive or inconclusive.

How did COc1ccc(C/C(N)=N/OC(=O)c2cccs2)cc1 do in these assays?
NPC1 prom act: inactive; Rab9 promoter act: inactive; FLuc modulator: inactive; ELG1 genotox: inactive

How did COc1cccc(CNCc2c(C(=O)O)c(C)n(Cc3ccc(F)cc3Cl)c2C)c1OC do in these assays?
SMN2 splice up: inactive; FLuc modulator: inactive

What do the screens show for `COc1ccc(/C=N/NC(=O)CCC(=O)Nc2ccccc2)cc1OC`?
SMN2 splice up: inactive; NPC1 prom act: inactive; Rab9 promoter act: inactive; FLuc modulator: inactive; ELG1 genotox: inactive

How did COc1ccccc1NC(=O)CSCc1cc(=O)c2c(C)cc(C)cc2[nH]1 do in these assays?
FLuc modulator: inactive

What do the screens show for `COc1ccc(OCc2cccc(C(=O)NN)c2)cc1`?
SMN2 splice up: 3.16µM; NPC1 prom act: 0.0891µM; Rab9 promoter act: 0.0891µM; FLuc modulator: 6.01µM; ELG1 genotox: inconclusive

How did Cc1cc(C)c2c(N)c(C(=O)Nc3ccccc3F)sc2n1 do in these assays?
NPC1 prom act: 1.8µM; Rab9 promoter act: 2.2µM; ELG1 genotox: inconclusive

How did CN(C)c1ccc(C2CC(c3ccccc3)=Nc3nc(-c4ccccc4)cn32)cc1 (configuration not stated) do in these assays?
SMN2 splice up: inactive; NPC1 prom act: inactive; Rab9 promoter act: inactive; FLuc modulator: 13µM; ELG1 genotox: inactive

How did COc1ccc2cc(C(C)C(=O)NC3CCC(O)CC3)ccc2c1 (configuration not stated) do in these assays?
NPC1 prom act: inactive; Rab9 promoter act: inactive; FLuc modulator: inactive; ELG1 genotox: inactive

Results for CSc1ccc(C(=O)C2CCCN(C(=O)c3ccc4c(c3)no[n+]4[O-])C2)cc1 (configuration not stated) ?
NPC1 prom act: inactive; Rab9 promoter act: inactive; FLuc modulator: inactive; ELG1 genotox: inactive

How did COc1ccc(C(=O)O/N=C(/C)c2cccs2)cc1 do in these assays?
SMN2 splice up: inactive; NPC1 prom act: inactive; Rab9 promoter act: inactive; FLuc modulator: 0.0757µM; ELG1 genotox: inactive

How did CCN1CCN(C(c2ccccc2)c2sc3nc(-c4ccco4)nn3c2O)CC1 (configuration not stated) do in these assays?
FLuc modulator: inactive

Results for CN1C(=O)/C(=C\c2ccc(N(C)C)cc2)OC1=S ?
NPC1 prom act: inconclusive; Rab9 promoter act: inconclusive; FLuc modulator: inconclusive; ELG1 genotox: inactive

Results for CC(C)(C)c1ccc(OCc2nc(-c3ccccn3)no2)c(Br)c1 ?
SMN2 splice up: 12.6µM; FLuc modulator: 3.01µM

How did COc1ccc2cc(-c3cc(C(=O)OCC(=O)NC4CCS(=O)(=O)C4)c4ccccc4n3)ccc2c1 (configuration not stated) do in these assays?
SMN2 splice up: 1.1µM; NPC1 prom act: 0.63µM; Rab9 promoter act: 0.5µM; FLuc modulator: 0.48µM; ELG1 genotox: inconclusive

Results for CC(=O)c1cccc(Nc2nc(-c3cccnc3)cs2)c1 ?
NPC1 prom act: 3.5µM; Rab9 promoter act: inconclusive; FLuc modulator: 11µM; ELG1 genotox: inactive

Results for COc1ccc(-n2nc(C(=O)NCC(=O)N3CCCCCC3)c3ccccc3c2=O)c(OC)c1 ?
NPC1 prom act: inactive; Rab9 promoter act: inactive; FLuc modulator: 2.4µM; ELG1 genotox: inconclusive

What do the screens show for `O=C(O)CC[P+](c1ccccc1)(c1ccccc1)c1ccccc1`?
SMN2 splice up: inactive[9.22 µM]

How did Fc1ccc(-c2nnn(Cc3nc4ccccc4s3)n2)cc1 do in these assays?
SMN2 splice up: inactive; NPC1 prom act: inactive; Rab9 promoter act: inactive; FLuc modulator: inconclusive; ELG1 genotox: inconclusive

Results for Cc1cc(-c2ccccc2)nc(N/N=C/c2ccccc2F)n1 ?
NPC1 prom act: inconclusive; Rab9 promoter act: inconclusive; FLuc modulator: 11µM; ELG1 genotox: inactive

How did CC(NC(=O)CN1C(=O)COc2ccc(Cl)cc21)c1ccccc1 (configuration not stated) do in these assays?
SMN2 splice up: inactive; FLuc modulator: inactive
